Source: the supplement of paper PMC7184167
Structures can show the parent of a compound that is named as a salt.

What follows are compounds tested on replication-induced senescent mouse newborn dermal fibroblasts (NBF) (assay: relative cell viability of senescent cells (fraction); higher = less killing of senescent cells). Conditions: 1 µM; 3 days.
Experimental: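 Replication-induced senescent newborn mouse skin fibroblasts (NBFs) in 24-well plates were treated with a Selleck FDA-approved drug library at 1 µM for 3 days.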

Compound | relative cell viability
CCC[S+]([O-])c1ccc2[nH]c(NC(=O)OC)nc2c1 (stereo not given) [Albendazole Oxide] | 0.993
CN1CCN(CCOc2cc(OC3CCOCC3)c3c(Nc4c(Cl)ccc5c4OCO5)ncnc3c2)CC1 [Saracatinib (AZD0530)] | 0.626
O=C(CCCCCCC(=O)Nc1ccccc1)NO [Vorinostat (SAHA, MK0683)] | 0.75
CCCOc1ccc(C(=O)OCCN(CC)CC)cc1N [Proparacaine HCl] | 0.992
COc1nc(N)nc2c1ncn2[C@@H]1O[C@H](CO)[C@@H](O)[C@@H]1O [Nelarabine] | 1.08
O=C(O)c1cc(/N=N/c2ccc(S(=O)(=O)Nc3ccccn3)cc2)ccc1O [Sulfasalazine] | 1.3
CN(C)CCC(c1ccc(Cl)cc1)c1ccccn1 (stereo not given) [Chlorpheniramine Maleate] | 0.208
C[C@]12CC[C@@H]3c4ccc(O)cc4CC[C@H]3[C@@H]1CCC2=O [Estrone] | 1
COCCOC(=O)C1=C(C)NC(C)=C(C(=O)OC(C)C)C1c1cccc([N+](=O)[O-])c1 (stereo not given) [Nimodipine] | 1.15
CN(C)CCc1c[nH]c2ccc(C[C@H]3COC(=O)N3)cc12 [Zolmitriptan] | 0.999
C[C@@H]1[C@H](O)[C@@H](C)/C=C/C=C/C=C/C=C/C=C/C=C/C=C/[C@H](O[C@@H]2O[C@H](C)[C@@H](O)[C@H](N)[C@@H]2O)C[C@@H]2O[C@](O)(C[C@@H](O)C[C@@H](O)[C@H](O)CC[C@@H](O)C[C@@H](O)CC(=O)O[C@H]1C)C[C@H](O)[C@H]2C(=O)O [Amphotericin B] | 0.766
COc1cnc(NS(=O)(=O)c2ccc(N)cc2)nc1 [Sulfameter] | 0.763
CCOc1ccc(Cc2cc([C@@H]3O[C@H](CO)[C@@H](O)[C@H](O)[C@H]3O)ccc2Cl)cc1 [Dapagliflozin] | 1.2
CCCCCCCCCCC[C@@H](C[C@@H]1OC(=O)[C@H]1CCCCCC)OC(=O)[C@H](CC(C)C)NC=O [Orlistat] | 0.998
Cc1ccc(NC(=O)c2ccc(CN3CCN(C)CC3)cc2)cc1Nc1nc(-c2cccnc2)cs1 [Masitinib (AB1010)] | 0.602
C[C@H](CCC(=O)O)[C@H]1CC[C@H]2[C@@H]3[C@H](O)C[C@@H]4C[C@H](O)CC[C@]4(C)[C@H]3CC[C@]12C [Chenodeoxycholic Acid] | 1.06
Clc1ccc(C(Cn2ccnc2)OCc2c(Cl)cccc2Cl)c(Cl)c1 (stereo not given) [Isoconazole nitrate] | 0.937
COc1cc2/c(=N/c3ccc(Br)cc3F)nc[nH]c2cc1OCC1CCN(C)CC1 [Vandetanib (ZD6474)] | 0.464
C[C@H](CCC(=O)O)[C@H]1CC[C@H]2[C@@H]3[C@@H](O)C[C@@H]4C[C@H](O)CC[C@]4(C)[C@H]3CC[C@]12C [Ursodiol] | 0.448
CC(C)OC(=O)OCOP(=O)(CO[C@H](C)Cn1cnc2c(N)ncnc21)OCOC(=O)OC(C)C [Tenofovir Disoproxil Fumarate] | 0.84

Compound | relative cell viability
C[C@H](Cn1cnc2c(N)ncnc21)OCP(=O)(O)O [Tenofovir] | 0.893
Cc1ccc(F)c(NC(=O)Nc2ccc(-c3cccc4[nH]nc(N)c34)cc2)c1 [Linifanib (ABT-869)] | 0.927
CC(C)CN(C[C@@H](O)[C@H](Cc1ccccc1)NC(=O)O[C@H]1CO[C@H]2OCC[C@H]21)S(=O)(=O)c1ccc(N)cc1 [Darunavir Ethanolate] | 0.839
COC(=O)N[C@H](C(=O)N[C@@H](Cc1ccccc1)[C@@H](O)CN(Cc1ccc(-c2ccccn2)cc1)NC(=O)[C@@H](NC(=O)OC)C(C)(C)C)C(C)(C)C [Atazanavir Sulfate] | 0.988
CCCCCOC(=O)Nc1nc(=O)n([C@@H]2O[C@H](C)[C@@H](O)[C@H]2O)cc1F [Capecitabine] | 0.891
CC(C)(C)NC(=O)[C@H]1CC[C@H]2[C@@H]3CC[C@H]4NC(=O)C=C[C@]4(C)[C@H]3CC[C@]12C [Finasteride] | 0.942
Clc1ccccc1C(c1ccccc1)(c1ccccc1)n1ccnc1 [Clotrimazole] | 1.01
N#C[C@@H]1C[C@@H]2C[C@@H]2N1C(=O)[C@@H](N)C12CC3CC(CC(O)(C3)C1)C2 [Saxagliptin] | 0.999
C[C@]1(c2nc3c(C(N)=O)cccc3[nH]2)CCCN1 [Veliparib (ABT-888)] | 0.885
O=C(O)c1ccc(-n2nc(-c3ccccc3O)nc2-c2ccccc2O)cc1 [Deferasirox] | 1.07
Nc1ccccc1NC(=O)c1ccc(CNc2nccc(-c3cccnc3)n2)cc1 [Mocetinostat (MGCD0103)] | 0.36
COC(=O)C1=C(C)NC(C)=C(C(=O)OCC(C)C)C1c1ccccc1[N+](=O)[O-] (stereo not given) [Nisoldipine] | 1.12
Cn1cc(CNCC2CCN(c3ncc(C(=O)NO)cn3)CC2)c2ccccc21 | 0.757
Nc1ccc(S(N)(=O)=O)cc1 [Sulfanilamide] | 0.91
COC(=O)Nc1nc2cc(C(=O)c3ccc(F)cc3)ccc2[nH]1 [Flubendazole] | 0.886
Cc1nc(Nc2ncc(C(=O)Nc3c(C)cccc3Cl)s2)cc(N2CCN(CCO)CC2)n1 [Dasatinib] | 1.39
CS(=O)(=O)N1CCN(Cc2cc3nc(-c4cccc5[nH]ncc45)nc(N4CCOCC4)c3s2)CC1 [Pictilisib (GDC-0941)] | 0.681
Cc1ccccc1N1C(=O)c2cc(S(N)(=O)=O)c(Cl)cc2NC1C (stereo not given) [Metolazone] | 0.962
Nc1ncn([C@@H]2O[C@H](CO)[C@@H](O)[C@H]2O)c(=O)n1 [Azacitidine] | 0.436
CNC(=O)c1ccccc1Sc1ccc2c(/C=C/c3ccccn3)n[nH]c2c1 [Axitinib] | 0.908
